Screen size: about 420,000 compounds; about 64,000 (15%) were called active. Not shown: some 27% with an inconclusive outcome. The call rests on the fitted dose curve; in most records, active means well fitted inhibition curve with a large enough effect; inconclusive means small, poorly fitted or top-dose-only effect; inactive means flat fitted curve, though single readings scatter. Only a sample is shown. Peptide text beside a SMILES is read from it.
Assay: qHTS for Inhibitors of human tyrosyl-DNA phosphodiesterase 1 (TDP1): qHTS in cells in absence of CPT; further: nearly all actives have a fitted effect of over 55% in size
Conditions: DT40 Tdp1-/- hTDP1 cells, no CPT, ATP luminescence, 48 h; activity change, negative = growth inhibition: at 46.2 µM (top of the series)
Summary of the method: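 Luminescent ATP content (CellTiter-Glo) served as the growth readout. Knockout chicken DT40 cells expressing human TDP1 were exposed to compounds without camptothecin for a minimum 48 hr at 37 °C.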
On the % scale 0 is the no-effect control and ±100 the full control effect; potency means the concentration at half of the fitted maximal effect.

| SMILES | activity change, negative = growth inhibition | Potency |
| --- | --- | --- |
| O=C(Nc1cccc(F)c1)N1CC2(CCN(C(=O)c3csnn3)CC2)C1 | -12.5% (inactive) |  |
| COc1ccc(OC)c(-c2noc(N3CCN(c4cc(Cl)ccc4C)CC3)n2)c1 |  | 25.9 µM (active) |
| O=C(Nc1ccc(S(=O)(=O)N2CCCC2)cc1Cl)C1=COCCO1 | -23.1% (inactive) |  |
| CC(CO)N1CCS(=O)(=O)CC1 (configuration not stated) | -14% (inactive) |  |
| COc1ccc(-n2nc3c(c2NC(=O)Cc2cccc(C)c2)CS(=O)C3)cc1 (configuration not stated) | -2.75% (inactive) |  |
| CCC(C)N(C(=O)COC(=O)c1nc(Cl)ccc1Cl)C1CCS(=O)(=O)C1 (configuration not stated) | -1.31% (inactive) |  |
| COC(=O)c1c(C(=O)OC)c(-c2cccc(C)c2)n2c1CS(=O)C2 (configuration not stated) | -0.626% (inactive) |  |
| COc1cccc(CNC(=O)c2cccnc2Sc2ccc(Cl)cc2)c1 | 16.2% (inactive) |  |
| Cc1ccc([N+](=O)[O-])cc1S(=O)(=O)N1CCCN(C)CC1 | -1.86% (inactive) |  |
| Cc1ccccc1OCc1ccc(-c2nc(C#N)c(N3CCCCC3)o2)o1 |  | 23.1 µM (active) |
| O=C(c1cc(-c2ccc(O)cc2)on1)N1CCOCC1 | -0.712% (inactive) |  |
| CCc1ccc(NC(=O)c2sc3nc4c(cc3c2N)CN(CC)CC4)cc1 |  | 18.4 µM (active) |
| N#C/C(=C\C1=C(N2CCOCC2)C(=C\c2ccccc2)/CC1)C(=O)Nc1ccccc1F |  | 14.6 µM (active) |
| CCCc1ccc(OCCNC(=O)c2ccco2)cc1 | -25.9% (inactive) |  |
| N#C/C(=C(\O)C(F)(F)F)c1nnc2n1CCCCC2 | -0.657% (inactive) |  |
| CN1CCc2c(sc3c2c(NCc2ccco2)nc2nnnn23)C1 |  | 18.4 µM (active) |
| O=C(CCc1nc2ccccc2c(=O)[nH]1)OCC(=O)c1cccc(Cl)c1 | -24.5% (inactive) |  |
| COc1ccc(/C(O)=C2/C(=O)C(=O)N(c3nc(C)c(C)s3)C2c2ccco2)cc1 (configuration not stated) | -16.5% (inactive) |  |
| CC(=O)Nc1ccc(NC(=O)COc2ccccc2C(=O)Nc2cccc(Cl)c2Cl)cc1 | -19.4% (inactive) |  |
| CCCn1c(=N)n(CC(O)COc2ccccc2OC)c2ccccc21 (configuration not stated) |  | 7.31 µM (active) |
| COc1ccc(C(=O)Nc2cccc(S(C)(=O)=O)c2)cc1 |  | 23.1 µM (active) |
| CC1CCCCC1NC(=O)c1cn(C)c2ccc(S(=O)(=O)N3CCOCC3)cc2c1=O (configuration not stated) | 8.68% (inactive) |  |
| Cc1ccc(C)c(NC(=O)CCC(=O)NNC(=O)c2cccs2)c1 | -1.86% (inactive) |  |
| CN1CCC(=NNC(=O)CN(c2cccc(Cl)c2)S(C)(=O)=O)CC1 | -7.27% (inactive) |  |
| CCc1c(-c2ccc(F)cc2)ncn1Cc1cccc(-c2ccccc2)c1 |  | 11.6 µM (active) |
| Cc1ccc(C(=O)NNC(=O)c2cccs2)cc1 | -20% (inactive) |  |

| SMILES | activity change, negative = growth inhibition | Potency |
| --- | --- | --- |
| Cc1cc(F)ccc1S(=O)(=O)Nc1ccc(C(=O)N(C)Cc2ccco2)cc1 | -6.11% (inactive) |  |
| O=C(Nc1ccc(Cl)cc1)C1c2cccc[n+]2CC(=O)N1Cc1ccc2c(c1)OCO2 (configuration not stated) |  | 1.03 µM (active) |
| CCOC(=O)N1CCC(NC(=O)CCc2ccccc2)CC1 | -5.47% (inactive) |  |
| OC[C@@H]1CN(Cc2cccs2)C[C@H](n2cnc3c(Nc4ccccc4)ncnc32)O1 | -25.5% (inactive) |  |
| CN1CCN(C(=O)/C(=C\c2cccs2)NC(=O)c2cccs2)CC1 | -7.36% (inactive) |  |
| COc1ccc(-c2csc(C(O)c3cccc(Cl)c3)n2)cn1 (configuration not stated) |  | 20.6 µM (active) |
| C=CCOCCN(C)C1=NS(=O)(=O)c2ccccc21 | -11.1% (inactive) |  |
| COC(=O)CNC(=O)C(CCSC)NC(C)=O (configuration not stated) (HELM PEPTIDE1{[ac].[CSCCC(N[*:1])C(=O)[*:2]].G.[CO[*:1]]}$$$$V2.0) | 0.948% (inactive) |  |
| Nc1ccccc1/C=N\N=C/c1ccccc1N | -7.67% (inactive) |  |
| Cc1cn(C)c(CC(=O)NCc2ccc(Cl)cc2)c1C(=O)O | 10.2% (inactive) |  |
| COc1ccccc1C(CNC(=O)c1cccc(NS(=O)(=O)c2ccc(Br)cc2)c1)N(C)C (configuration not stated) |  | 18.4 µM (active) |
| O=S(=O)(c1ccc(F)cc1)N1CC=C(c2ccccc2)CC1 | -29.1% (inactive) |  |
| COc1ccccc1NC(=O)c1ccc(N2CC3CC(C2)c2cccc(=O)n2C3)c(NC(=O)c2cccnc2)c1 (configuration not stated) | -3.69% (inactive) |  |
| COc1ccc(C2CC(=O)Nc3c2c(=O)nc2c(C)cccn32)cc1OC (configuration not stated) | -13% (inactive) |  |
| Cc1[nH]n(C(N)=S)c(=O)c1N=Nc1ccc(Cl)cc1Cl | -0.416% (inactive) |  |
| O=C(CCN1C(=O)C2C3C=CC(C3)C2C1=O)Nc1ccccc1F (configuration not stated) | 5.61% (inactive) |  |
| CCCS(=O)(=O)c1ncc(Cl)c(C(=O)Nc2scc(-c3ccccc3)c2C(=O)OCC)n1 |  | 3.66 µM (active) |
| C=C(C)c1cccc(C(C)(C)NC(=O)N2CCN(c3ncccn3)CC2)c1 | -17.4% (inactive) |  |
| CCCN(C(=O)CSc1nnc(N)s1)c1c(N)n(Cc2ccccc2)c(=O)[nH]c1=O | -9.5% (inactive) |  |
| CC(C)(C)NC(=O)Cn1cnc2cc([N+](=O)[O-])ccc2c1=O | 1.61% (inactive) |  |
| NC(=O)Cc1ccc2sc(-c3ccccc3)nc2c1 | -21.5% (inactive) |  |
| CCCCc1cc2c(s1)CCCC/C2=N/O | -9.17% (inactive) |  |
| CN(CC(=O)Nc1ccc(S(=O)(=O)N2CCCC2)cc1)Cc1ccc(Cl)c(Cl)c1 |  | 18.4 µM (active) |
| Cc1cc(/C=C2/C(=N)N3C(=NC2=O)SN=C3S(C)(=O)=O)c(C)n1-c1ccccc1 | -18.8% (inactive) |  |
| Cc1ccc(C)c(S(=O)(=O)N2CCN(c3ncnc4sccc34)CC2)c1 |  | 3.66 µM (active) |
| CC(=O)NC(Cc1ccc(F)c(F)c1)C(=O)NC1CCN(C(=O)c2ccc(C)cc2)CC1 (configuration not stated) | -5.08% (inactive) |  |

| SMILES | activity change, negative = growth inhibition | Potency |
| --- | --- | --- |
| OCC1(CCOc2ccccc2)CCN(Cc2cn[nH]c2-c2ccccc2)CC1 | 2.32% (inactive) |  |
| Cc1ccc(SCC(=O)N2CCN(c3ccc(F)cc3)CC2)cc1 | -28% (inactive) |  |
| CCOc1ccc(C(=O)Nc2ccc(CN3CCOCC3)cc2)cc1Cl | -7.26% (inactive) |  |
| COc1c(O)cccc1-c1nnn(CCC(=O)OCC(=O)c2ccccc2)n1 | -15.8% (inactive) |  |
| Cn1c(SCC(=O)Nc2ccc(N3CCOCC3)cc2)nnc1C(F)(F)F | -0.0099% (inactive) |  |
| CN1C(=O)/C(=C/C=C2\SCCN2C)OC1=S | -19.2% (inactive) |  |
| Cc1cccc(-n2ncc3c(=O)[nH]c(SCC(=O)Nc4cc(C)on4)nc32)c1 | -21.6% (inactive) |  |
| CC1(C)Oc2ccc3ccc(=O)oc3c2/C(=C/NCCO)C1=O | -13.1% (inactive) |  |
| COc1ccccc1N1CCN(CC(=O)NCCc2ccc(S(N)(=O)=O)cc2)CC1 | -1.08% (inactive) |  |
| Cc1[nH]c2ccccc2c1/C=C(/C#N)C(=O)NC(C)C | -9.84% (inactive) |  |
| O=C(NCc1cccnc1)c1cnc2ccccc2n1 | -20.8% (inactive) |  |
| Cc1ccc2nc(CN3CCN(S(=O)(=O)c4ccc(C)c(C)c4)CC3)oc2c1 | -19.3% (inactive) |  |
| OCCCNC(c1ccccc1)c1ccc(O)cc1 (configuration not stated) | -10% (inactive) |  |
| C=C1C(=O)C23C(O)C1CCC2[C@]12COC3(O)C(O)C1C(C)(C)CC[C@H]2O (some centres not stated) |  | 6.51 µM (active) |
| O=C(Cc1ccccc1)N1CCN(S(=O)(=O)c2ccc([N+](=O)[O-])cc2)CC1 | -11.9% (inactive) |  |
| CC(NC(=O)c1ccco1)c1ccc2c(c1)OCO2 (configuration not stated) | 21.7% (inactive) |  |
| Cc1cc(C)cc(NC(=O)COc2coc(CN3CCN(c4ccccc4)CC3)cc2=O)c1 | -32.4% (inactive) |  |
| O=C(NNC(=S)Nc1ccc(Br)cc1Cl)c1ccco1 | -8.5% (inactive) |  |
| COc1ccc(-c2nnc(SCC(=O)Nc3ccccc3C)o2)cc1OC | -12.8% (inactive) |  |
| S=C(Nc1cccc(Cl)c1)Nc1ccc2cn[nH]c2c1 | -3.53% (inactive) |  |
| COc1cc2ccccc2cc1C(=O)N(CCN(C)C)c1nc2c(F)cccc2s1 | -8.8% (inactive) |  |
| O=C(NCCc1ccccc1)c1ccc2c(c1)N(Cc1ccc(F)cc1)C(=O)c1ccccc1S2(=O)=O |  | 13 µM (active) |
| CCCC(=O)NC(C)C(c1cccs1)N1CCN(c2ccccc2)CC1 (configuration not stated) | -22.2% (inactive) |  |
| Fc1cc(F)c2nc(N3CCOCC3)sc2c1 | -0.301% (inactive) |  |
| COc1ccc(C(=O)N[C@H](C(=O)NCc2ccccc2)C(C)C)cc1 | -23.7% (inactive) |  |
| COc1cc(C(=O)NC(=S)NCc2ccco2)cc(OC)c1OC |  | 20.6 µM (active) |

| SMILES | activity change, negative = growth inhibition | Potency |
| --- | --- | --- |
| Nc1ncnc2c1ncn2[C@@H]1O[C@H](C(=O)NCC(F)(F)F)[C@@H](O)[C@H]1O | 2.82% (inactive) |  |
| CC1(C)CC(=O)C=C(NC2CC(C)(C)NC(C)(C)C2)C1 | 0.396% (inactive) |  |
| CN(C(=O)c1ccccc1)c1nccnc1C#N | -11.8% (inactive) |  |
| COc1cc(OC)c2c(c1)OC(=O)CC2c1cc(OC)c(OC)c(OC)c1 (configuration not stated) | 4.96% (inactive) |  |
| c1cc(-n2cnnn2)ccc1NC1=NCCC1 | 1.89% (inactive) |  |
| Cc1ccc(N2C(=O)C3CC3C2=O)cc1 (configuration not stated) | 11% (inactive) |  |
| COc1ccccc1/C=N\Nc1cc(C)nc(-n2nc(C)cc2C)n1 |  | 5.17 µM (active) |
| CC1(C)CC(=O)C=C(NCCCNC2CCCCC2)C1 | -0.22% (inactive) |  |
| N#CC(=C1CCCC1)c1nc(-c2ccc(Cl)cc2)cs1 | -27.4% (inactive) |  |
| O=C(NC1CCN(Cc2ccccc2)CC1)c1ccc(Oc2cc(Cl)cc(Cl)c2)o1 |  | 18.4 µM (active) |
| CCOC(=O)COc1ccc(Cl)cc1C1NC(=O)NC(C)=C1C(C)=O (configuration not stated) | 3.59% (inactive) |  |
| Cc1ccc(SCCC(=O)NC(C(C)C)C(C)C)cc1 | -24.3% (inactive) |  |
| Cc1ccc(NC(=O)Nc2ccc3oc(C)nc3c2)cc1 | -25.8% (inactive) |  |
| O=C(CCN1C(=O)c2ccccc2C1=O)NNC(=O)c1ccc(Cl)cc1Cl | 11.4% (inactive) |  |
| Cc1ccc(C(=O)CC2(O)C(=O)N(CCc3ccccc3)c3ccc(Br)cc32)cc1 (configuration not stated) |  | 16.4 µM (active) |
| O=C(COc1ccc(Cl)cc1)N(Cc1ccco1)Cc1ccco1 |  | 20.6 µM (active) |
| COc1ccc(NC(=O)C/C(C)=N/NC(=O)c2cnccn2)cc1Cl | 2.04% (inactive) |  |
| CCOC(=O)c1c(-c2ccc(C)cc2C)csc1NC(=O)CSc1nnnn1C |  | 20.6 µM (active) |
| Cc1ccccc1C(=O)NC(=S)NC1CC1 | -9.02% (inactive) |  |
| O=S(O)CNc1ccc(S(=O)(=O)c2ccc(NCS(=O)O)cc2)cc1 | -10.2% (inactive) |  |
| COc1ccccc1-n1c(-c2cc(-c3ccco3)[nH]n2)n[nH]c1=S | -5.33% (inactive) |  |
| CC1(C)C2CC[C@]3(C)C(CC=C4[C@@H]5C[C@@](C)(CO)CC[C@]5(C(=O)O)CC[C@]43C)[C@@]2(C)CC[C@@H]1O (some centres not stated) | -5.43% (inactive) |  |
| O=C(CCc1ccccc1)NNC(=O)c1ccc(Br)cc1 | -26.7% (inactive) |  |
| Cc1ccccc1-c1n[nH]c(=S)n1C | 16.2% (inactive) |  |

Source: PubChem BioAssay AID686978 (National Center for Advancing Translational Sciences (NCATS), 2013)
